Drawing on PubChem BioAssay (NCI), this text covers growth for 87 compounds.

The panel holds about 83,000 compounds, 20% with a hit somewhere; the sample as a whole holds those more often.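 The endpoint reported here, percent growth, reads 100 for growth as untreated, 0 for no net growth and -100 for all cells dead.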 Unmarked numbers belong to inactive results. The source made the active and inactive calls. The calls were made as follows: active = growth percent below 10; inactive = the rest.

The assay has as its system HL-60(TB) leukemia. Briefly: NCI-60 one-dose screen, 48 h (100 = growth as untreated, 0 = no growth, -100 = all killed). As to conditions: 10 µM unless noted.

`FCc1ncc(-c2ccc(C(F)(F)F)cc2)c(NC2CCCCCC2)n1`: the growth is -25.6% [100 µM] (active).

As for `N#C/C(=C/c1ccc(O)c([N+](=O)[O-])c1)c1nc(-c2ccc([N+](=O)[O-])cc2)cs1`, the growth was 26.5%.

Turning to `Cc1nn(-c2ccccc2)c(-n2ccnc2)c1/C=N/Nc1nc(-c2ccc(Cl)c(Cl)c2)cs1`, the growth was 76.6%.

For `COc1cc(CCN=Cc2ccccc2O)c([N+](=O)[O-])cc1OC`, the growth is 101%.

`O=S(=O)(Nc1ccccc1Cl)c1ccc(-c2cnc(C3CC3)o2)cc1`: the growth is 7.9% (active).

Consider `NCCOc1ncccc1/C=C1\c2ccccc2-c2ccc(F)cc21`, for which the growth is -38.6% (active).

As for `Cc1cc2nc(C(Cl)Cl)nc(-c3ccc(Cl)cc3)n2n1`, the growth was -8.18% (active).

On to `COc1cccc(C=Nc2cc(C(C)C)c(O)cc2C)c1O`, for which the growth is 85.9%.

Regarding `O=C(OC1CCCC1)c1ccccc1Cl`, the growth was 99.2%.

Regarding `COc1cc(-c2csc(NC(=O)c3ccc(N4CCOCC4)c(C(F)(F)F)c3)n2)cc(OC)c1OC`, the growth was 15.6%.

For `COc1ccc(C(=O)c2cc(OC)c(OC)c(OC)c2OC)cc1O`, the growth is 25.2%.

For `CC(Oc1ccc(C(=O)O)cc1C(F)(F)F)c1ccc(Oc2ccccc2)cn1` (configuration not stated), the growth is 101%.

Take `CC(C)OC(=O)Nc1ccc(-c2nc(-c3cccc(OCCN4CCOCC4)c3)c(-c3ccnc(Br)c3)[nH]2)cc1`: the growth was -47.7% (active).

Take `O=C1CC(c2ccc3c(c2)OCO3)Nc2cc3c(cc21)OCO3` (configuration not stated): the growth was -22.9% (active).

As for `CCCCCCCCN(CCCCCCCC)CCCCCCCCCN1CCCc2cc(OC)ccc21`, the growth was 89.6%.

In the case of `COc1ccc2c(c1)CCc1[nH]nc(-c3cc(OC)c(OC)c(OC)c3)c1-2`, the growth is -20.4% (active).

In the case of `COc1ccc(Nc2ccc3ccccc3c2)cc1`, the growth is 91.3%.

On to `O[C@@H]1CO[C@H]2[C@@H]1OC[C@@H]2O`, for which the growth was 98%.

For the compound `CCOC(=O)Nc1cc(-c2ccc(C)c(NS(C)(=O)=O)c2)nn2c(C)nnc12`, the growth was 10.8%.

Turning to `CCC(=O)Nc1ccccc1C#C/C=C\C#Cc1ccccc1SC`, the growth is -16.2% (active).

In the case of `CC(=O)Nc1ccc(S(=O)(=O)N/N=C\c2ccc(Cl)c(Cl)c2)cc1`, the growth is 1.93% (active).

On to `COc1ccc(C2CC(c3cc(OC)c(OC)c(OC)c3)=NN2)cc1` (configuration not stated), for which the growth is 60.1%.

`CCCCCCCCCCCCCC[n+]1ccc2c(C)c3c(c(C)c2c1)c1cc(O)ccc1n3CC`: the growth was -40.6% (active).

Regarding `O=C(/C=C/c1cn(-c2ccccc2)nc1-c1ccccc1)CCC(=O)NO`, the growth was 98.3%.

Consider `COc1cccc(CCC2C(=O)CCCC2=O)c1`, for which the growth was 87.2%.

For the compound `COC(=O)c1nc(-c2ccccc2)oc1S(=O)(=O)NCC(c1ccc(Cl)cc1)N1CCOCC1` (configuration not stated), the growth is 4.12% (active).

On to `Cc1cccc2c3c(sc12)C(c1ccc(Cl)cc1)C(C#N)=C(N)O3` (configuration not stated), for which the growth was -21% (active).

Regarding `Cc1cc(N2CCN(C)CC2)nc(NC2CCCC(Nc3ccnc4cc(Cl)ccc34)C2)n1` (configuration not stated), the growth is -64.9% (active).

As for `CCOC(=O)c1c(O)c2cc(-c3ccccc3)nc(OCC)c2c(=O)n1C`, the growth was 156%.

For the compound `Nc1ccn(C2CC(O)C(CO)O2)c(=O)n1` (configuration not stated), the growth was 86.1%.

In the case of `C=CCc1c(O)c(C(=O)/C=C/c2ccccc2)c(OC)c2ccoc12`, the growth was 36.3%.

As to `Cc1ccc(-c2nn(C)c(=O)c3noc(-c4ccc(C)cc4)c23)cc1`, the growth was 29.3%.

On to `CCCCn1c(=O)[nH]c(N)c(C(c2ccc(F)cc2)c2c(N)[nH]c(=O)n(CCCC)c2=O)c1=O`, for which the growth is 78.7%.

Regarding `COc1ccc(-c2nsc3c2NC(=O)CC3c2cccc(OC)c2)cc1` (configuration not stated), the growth was 6.13% (active).

In the case of `Nc1nc(-c2ccc(Cl)cc2)nc2c1sc(=S)n2-c1ccccc1`, the growth was 103%.

For `CCCCS(=O)(=O)c1cc(Nc2ccc(O)c3c2C(=O)c2ccccc2C3=O)ccc1C`, the growth was 75%.

As for `NCCNc1nc(Nc2ccc(-c3nc4ccccc4[nH]3)cc2)c2cn[nH]c2n1`, the growth is 91.9%.

Regarding `O=C1CCCCN1CCCCC#Cc1ccccc1C#Cc1ccc([N+](=O)[O-])cc1`, the growth is -25.7% (active).

With `COC(=O)Nc1nc2ccc(C(=O)c3ccc(N(C)C4COC4)cc3)cc2[nH]1`, the growth is -28.8% (active).

As to `CCCC(C)c1cc(Cc2cc(Cl)cc(Cl)c2O)c(O)c(Cc2cc(Cl)cc(Cl)c2O)c1` (configuration not stated), the growth is 4.98% (active).

`COc1ccc(N2C(=O)C3c4[nH]c5ccc(OCc6ccccc6)cc5c4C4CCC(C(C)C)CC4C3C2=O)cc1` (configuration not stated): the growth was 68.9%.

As to `CC(C)=C(NC(=O)c1ccccc1)C(=O)O`, the growth is 110%.

For the compound `Clc1nnc2c3ccccc3ccn12`, the growth was 92.6%.

On to `COc1ccc(C2OC(N)=C(O)C2=O)cc1OC` (configuration not stated), for which the growth was 92.6%.

Take `COc1ccc(Cc2nc(C#N)c(N3CCN(c4ccc(F)cc4)CC3)o2)cc1`: the growth was 79.2%.

Take `COc1ncc(-c2ccc3nc(N)n(-c4ccccc4C(F)(F)F)c(=O)c3c2)cc1S(=O)(=O)Nc1ccc(F)cc1F`: the growth is 19.9%.

In the case of `CCN(CC)c1ccc(/C=C/c2cc(C)c3ccccc3n2)cc1`, the growth was 59.1%.

As to `CC(=O)Cc1nsc(NC(=O)c2ccoc2COc2ccccc2)n1`, the growth is 98.5%.

Take `CCCCCCCCCCC(C[N+](C)(C)C/C=C/c1ccccc1)C(O)c1ccccc1` (configuration not stated): the growth is -48.9% (active).

`NS(=O)(=O)c1ccc(CCn2c(SCC(=O)c3ccc(Cl)cc3)nc3ccccc3c2=O)cc1`: the growth is 95.5%.

In the case of `CCOc1ccc(Nc2ccnc3cc(Cl)ccc23)cc1`, the growth was -25.6% (active).

`O=C(NC1CCCC1)c1ccc(N2CCC(NCc3cccc(C(F)(F)F)c3)CC2)cc1`: the growth was 66.5%.

Regarding `COc1ccc(CNC(=O)C(=O)[C@H](Cc2ccccc2)NC(=O)c2[nH]c3ccccc3c(=O)c2C)cc1`, the growth is 110%.

For `COc1ccc(NC2=C(Sc3nc(C)cc(C)n3)C(=O)N(Cc3ccccc3)C2=O)cc1Cl`, the growth is 58.8% [30 µM].

As for `COc1ccc(/C=C\c2cc(OC)c(OC)c(OC)c2)cc1OC(=O)c1cccc(Cn2cc(CCOC(=O)[C@H](N)Cc3cn(C)c4ccccc34)nn2)c1`, the growth was -42.7% (active).

For the compound `CC(=O)Nc1cccc(NC(C)=O)n1`, the growth was 96.5%.

`COCCn1cc(-c2nc(-c3cc4cccnc4n3C)cs2)c2cc(OC)ccc21`: the growth is 82.6%.

Turning to `O=C(O)/C=C/C(=O)Nc1cccc(Cn2nnc3cc(Cl)c(Cl)cc32)c1`, the growth is 112%.

`Cc1ncc(C(=O)Nc2ccc(CN3CCN(C)CC3)c(C(F)(F)F)c2)cc1C#Cc1cnc(N)c2ncccc12`: the growth is 6.76% (active).

For `CCOC(=O)Nc1ccc2c(c1)C(=O)N(CCOC)c1ccccc1O2`, the growth is -17.1% (active).

Consider `Cc1c(-c2ccc(O)cc2)n(Cc2ccc(OCCN3CCCCCC3)cc2)c2ccc(O)cc12`, for which the growth was 74.6%.

Take `CCCCCCCN(CCCCCCC)C(=N)c1ccc(OC)c2ccccc12`: the growth is -66.4% (active).

In the case of `Cc1csc(Nc2nc(-c3cccc(Br)c3)nc(C(Cl)(Cl)Cl)n2)n1`, the growth was 9.61% (active).

On to `NC(N)=NC(N)=NCCCc1ccco1`, for which the growth was 83.1%.

For `COc1ccc(-c2ccc(O)c(C(=O)/C=C/c3cc(OC)c(OC)c(OC)c3)c2)cc1`, the growth is 54.5%.

Take `CC[n+]1c(C)ccc2cc(C)ccc21`: the growth is 87%.

For `C[C@H]1C=C(C[C@@H](O)CC#CC#CCCCCC[C@@H](O)[C@H]2CCC(=O)O2)C(=O)O1`, the growth was 99.1%.

Turning to `CC(C)(C)C(=O)Nc1nc2c(s1)CCc1ccn(S(=O)(=O)c3ccccc3)c1-2`, the growth was 70%.

With `COc1cc(-c2ccc3cc(OC)c(OC)c(OC)c3c2)cc(OC)c1OC`, the growth was 67.4%.

Turning to `Cc1nc(Nc2cccnc2)sc1C(=O)/C=C/c1ccc(Cl)cc1`, the growth is -4.8% (active).

Turning to `CCOc1ccc(-c2cnnn2-c2nonc2-n2cccc2)cc1`, the growth was -23.8% (active).

`Cc1cccc(Cl)c1NC(=O)c1cnc(Nc2cc(N3CCOCC3)cc(N3CCOCC3)c2)s1`: the growth is 45.3%.

As for `COC12CC(=O)C(C(C)=O)=C(O)C1(C)c1c(O)c(C)c(O)c(C(C)=O)c1O2` (configuration not stated), the growth was 61.7%.

For the compound `CN1C2CCC1/C(=C\c1ccc(Cl)cc1)C(=O)/C2=C/c1ccc(Cl)cc1`, the growth is 20.3%.

`Cc1ccc(-c2cn3cc([N+](=O)[O-])ccc3n2)cc1`: the growth was 47.7%.

With `Cc1ccc2c(c1)C(=O)C(c1c(-c3[nH]c(=O)c4ccc(C)cc4c3O)c(O)c3ccccc3c1O)=NC2=O`, the growth was 8.93% (active).

Take `CCOC(=O)c1c(NC(=O)c2ccccc2)sc2c3c(ccc12)OCN(C)C3`: the growth was -62.5% (active).

As to `CCOC(=O)c1cc2oc(/C=C/c3cc(=O)c4cc(Cl)ccc4o3)cc2[nH]1`, the growth was 93%.

For `CCCCCCCCCCCC1=NC(C)(C)CN1CC(C)O` (configuration not stated), the growth was -15.1% (active).

Consider `O=C(Nc1ccc(N=Nc2ccccc2)cc1)c1cccc2ccccc12`, for which the growth is 11.8%.

On to `COc1ccc(C(=O)COc2ccc(/C=C3\Oc4ccc(OC)cc4C3=O)cc2)cc1`, for which the growth was 94.1%.

For the compound `CNC(=O)c1cc(Oc2ccc3c(c2)sc2nc(-c4ccc(NC(C)=O)cc4)cn23)ccn1`, the growth is 44.2%.

As to `COc1ccc(-c2ccc3cc(C(=O)Nc4ccc(O)c(C(=O)/C=C/c5cc(OC)c(OC)c(OC)c5)c4)ccc3c2)cc1`, the growth was 95.5%.

`CCOC1Oc2ccccc2C(=O)/C1=N/c1nccs1` (configuration not stated): the growth was 106%.

For `C/C(=N\Nc1ccccc1)c1ccc(NC2=CC(=O)c3ccccc3C2=O)cc1`, the growth is 80.6%.

Take `CC(=O)c1c[nH]c2ccc(-c3ccnc(Nc4ccc(NC(=O)c5cccc(F)c5)c(CN5CCOCC5)c4)n3)cc12`: the growth was -24.8% (active).

Turning to `Clc1ccc2nc(CI)c(CI)nc2c1`, the growth was 2.82% (active).
